# Measured values published in PubChem BioAssay AID1851 (National Center for Advancing Translational Sciences (NCATS), 2009).
# The whole screen tested about 16,000 compounds, of which about 2,600 (16%) were called active. Inconclusive results (about 20%) are left out. Calls come from the whole dose curve; as a rule, active = well fitted curve in the direction sought with a large enough effect; inconclusive = small, poorly fitted or top-dose-only effect, or effect the other way; inactive = no such curve, though single readings can be large or run the other way. A selection follows. Square brackets hold non-standard residues; d marks the D form. Peptide text beside a SMILES is read from it.
# Molecular target: Cytochrome P450 2D6 (Homo sapiens) (UniProt P10635)
# Sequence (P10635 whole entry, looked up): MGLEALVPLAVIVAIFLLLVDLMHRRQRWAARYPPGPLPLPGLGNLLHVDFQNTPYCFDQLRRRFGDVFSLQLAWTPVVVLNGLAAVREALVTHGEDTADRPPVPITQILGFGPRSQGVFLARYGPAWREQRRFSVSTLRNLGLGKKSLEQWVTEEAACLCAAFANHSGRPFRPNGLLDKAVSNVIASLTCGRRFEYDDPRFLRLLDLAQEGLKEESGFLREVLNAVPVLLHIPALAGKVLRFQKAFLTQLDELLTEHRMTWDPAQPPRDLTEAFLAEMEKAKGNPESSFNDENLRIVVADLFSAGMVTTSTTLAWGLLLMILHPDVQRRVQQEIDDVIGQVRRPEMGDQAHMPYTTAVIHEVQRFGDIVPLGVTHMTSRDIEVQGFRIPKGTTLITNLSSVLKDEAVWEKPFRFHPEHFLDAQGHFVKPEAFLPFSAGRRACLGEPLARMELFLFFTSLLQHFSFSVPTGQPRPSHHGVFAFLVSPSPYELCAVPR
# Assay: Cytochrome panel assay with activity outcomes
# Settings: recombinant CYP, pro-luciferin dealkylation, luminescence, p450-cyp2d6; series mostly up to 57.1 µM; activity, negative = inhibition: at the top concentration
# % is set by controls: 0 for no effect and ±100 for the full control effect.
SMILES,"activity, negative = inhibition",AC50
CCOc1ccccc1Oc1coc2cc(OC)ccc2c1=O,–,0.501 µM (active)
CC(=O)OCC(=O)[C@@]1(O)CC[C@@H]2[C@H]3CCC4=CC(=O)C=C[C@]4(C)[C@]3(F)[C@@H](O)C[C@@]21C,-1.72% [at 25.6 µM] (inactive),–
Cn1cc(-c2nc3cnc(N4CCNCC4)nc3n(C3CC3)c2=O)c2ccccc21,–,inactive
Cc1ccc(SCC(=O)NNC(=O)C2CCCCC2)cc1,-7.86% (inactive),–
CCc1c(O)nc2sc3ccccc3n2c1=O,-4.92% (inactive),–
CCC(C)C1NC(=S)N(C2CCCCC2)C1=O (stereo not given),11.4% (inactive),–
C/C(=N\Nc1nnc(C)c(=O)[nH]1)C(=O)O,-0.0511% (inactive),–
CCOC(=O)CCN1C(=O)[C@H]2[C@H]3[C@H](O)[C@H](O)C/C(=N/OC/C=C(\C)CCC=C(C)C)[C@@H]3CC[C@@H]2C1=O,0.883% [at 11.4 µM] (inactive),–
C=CCNC(=O)/C(=C\c1ccc2c(c1)OCO2)NC(=O)c1ccc(Br)cc1,–,25.1 µM (active)
O=C(Nc1ccc2oc(-c3ccccc3F)nc2c1)c1ccc2c(c1)OCCO2,-24.9% (inactive),–
Nc1ccc(-c2nc3c(Cl)c(N)ccc3[nH]2)cc1,-29.2% (inactive),–
CC(=O)c1cccc(NC=C2C(=O)OC3(CCCCC3)OC2=O)c1,15.4% (inactive),–
CO[C@@H]1COC(=O)[C@H](COCc2ccccc2)NC(=O)C/C=C\[C@@H](C)[C@H](OC)COC(=O)[C@@H](C)NC(=O)C/C=C\[C@H]1C,0.0549% [at 11.4 µM] (inactive),–
C#C[C@]1(O)CC[C@H]2[C@H]3CCC4=Cc5oncc5C[C@]4(C)[C@@H]3CC[C@]21C,-6.07% (inactive),–
CC12CS(=O)(=O)CC1SC(=S)N2c1ccccn1 (stereo not given),-5.58% (inactive),–
O=C(c1ccncc1)N1CCC[C@@]2(CCN(c3ccccn3)C2)C1,-13.2% (inactive),–
CCOc1ccccc1NC(=O)C1Cc2ccccc2CN1S(C)(=O)=O (stereo not given),-15.2% (inactive),–
Cc1cccc(-n2c(Cn3nc(C)c([N+](=O)[O-])c3C)n[nH]c2=S)c1,3.45% (inactive),–
Cc1ccc(C)c(/C(O)=C2/C(=O)C(=O)N(CCN3CCOCC3)C2c2ccco2)c1 (stereo not given),19.6% (inactive),–
CCCSc1nnc(CSc2nc3nc(C)cc(C)n3n2)o1,-9.07% (inactive),–
Cc1ccc(S(=O)(=O)c2cc(N3CCOCC3)nc(-c3ccccc3)n2)cc1,-14% (inactive),–
Cc1noc(C)c1-c1cncnc1NCc1ccccc1,0.449% (inactive),–
O=C(NCCc1ccc(Cl)cc1)Nc1cccc(Cl)c1,–,0.891 µM (active)
CCNc1ncc2nc(-c3ccccc3)c(=O)n(C)c2n1,-0.71% (inactive),–
CCOc1ccc2nc(NC(=O)c3ccc(S(=O)(=O)N4CCOCC4)cc3)sc2c1,-6.21% (inactive),–

SMILES,"activity, negative = inhibition",AC50
Cc1ccc(C(=O)N/C(=C\c2ccc([N+](=O)[O-])cc2)C(=O)NCCc2ccccc2)cc1,-2.99% (inactive),–
CCN(CC)c1ccc(NC(=O)CN2CCN(c3ccccc3F)CC2)cc1,-23.1% (inactive),–
COc1cccc(CNC(=O)CCNC(=O)Cn2ccc3ccccc3c2=O)c1,-19.9% (inactive),–
O=C(c1cc(C(F)(F)F)cc(C(F)(F)F)c1)N1CCC[C@@]2(CCN(c3ncccn3)C2)C1,-1.56% (inactive),–
Cc1cccc(CNc2ncncc2-c2ccccc2Cl)c1,–,2 µM (active)
O=C(C1CCN(S(=O)(=O)N2CCOCC2)CC1)N1CCN(c2ccccc2)CC1,7.34% (inactive),–
COc1ccc(CNc2ncnc3ccc(-c4ccccc4C#N)cc23)c(OC)c1,-8.39% (inactive),–
COc1ccc(C2CC(=O)CC(=O)C2n2cncn2)cc1 (stereo not given),-1.52% (inactive),–
Cc1ccc2nc(SCC(=O)c3ccc4c(c3)OCO4)[nH]c2c1,–,4.47 µM (active)
NC1=NC2(CCCCCC2)n2c(nc3ccccc32)N1,–,12.6 µM (active)
CNc1nc(-c2ccccc2CN(C)C)nc2ccccc12,–,3.98 µM (active)
CC1(C)Oc2ccc(NC(=O)c3ccco3)cc2O1,-8.3% (inactive),–
COc1ccc(CO/N=C/c2c(C)[nH]c(=O)[nH]c2=O)cc1,-6.51% (inactive),–
Cc1ccc(N=Nc2c(O)ccc3cc(S(=O)(=O)O)ccc23)cc1,4.81% [at 11.4 µM] (inactive),–
COc1cc2c(cc1OC)C(C(=O)N1CCN(c3ccccn3)CC1)C(c1cccs1)N(C)C2=O (stereo not given),-6.69% (inactive),–
O=C(CN1C(=O)c2ccccc2C1=O)NCC(=O)OCC(=O)c1ccc(Br)cc1,8.27% (inactive),–
Cc1nnc(NC(=O)CCC(=O)NCc2cccs2)s1,-29.9% (inactive),–
Brc1ccc2ncnc(Nc3cccc4ccccc34)c2c1,–,14.1 µM (active)
CNC(=O)[C@H](C)[C@@H]1C[C@@]1(C)[C@@H](NC(=O)OCc1ccccc1)c1ccccc1,–,3.16 µM (active)
COc1ccccc1CNc1ccnc(-c2cccc(C#N)c2)n1,–,25.1 µM (active)
CC(C/C=N/NC(=O)COc1cc(Cl)ccc1Cl)c1ccccc1 (stereo not given),–,0.631 µM (active)
O=C(Nc1ccc(-c2csc(-c3ccccc3)n2)cc1)c1ccccc1Cl,19.1% (inactive),–
Cl/C(=C\n1cncn1)c1ccc(Cl)cc1Cl,-3.83% (inactive),–
CC(=O)OC1COC(N2CCc3cc([N+](=O)[O-])ccc32)C(OC(C)=O)C1OC(C)=O (stereo not given),27% (inactive),–
C/C(CCN1CCc2nc(-c3ccccc3)c(-c3ccccc3)cc2C1)=N\OC[C@@H](O)COCc1ccco1,7.77% [at 11.4 µM] (inactive),–

SMILES,"activity, negative = inhibition",AC50
CCCCNC(=O)Cc1coc2ccc3ccccc3c12,–,10 µM (active)
COc1cc2ccc(=O)oc2cc1O,-3.08% [at 25.6 µM] (inactive),–
Cn1cc(-c2nc3cncnc3n(-c3ccccc3)c2=O)c2ccccc21,-7.45% (inactive),–
CC1(C)[C@@H]2CC[C@]1(C)[C@@H](OC(=O)/C=C\c1ccccc1)C2,2.99% [at 11.4 µM] (inactive),–
CCC/C=C(\CCC)C(NS(=O)(=O)c1ccc(Cl)cc1)c1ccc(C(=O)OC)cc1 (stereo not given),-8.65% (inactive),–
O=C(NCCCN1CCCCCC1)[C@@H](c1ccccc1)C1CCCCC1,–,0.631 µM (active)
Cc1cc(C(F)(F)F)n2nc(-c3cnn(C)c3C(F)(F)F)cc2n1,5.93% (inactive),–
COCCn1c(=O)c(C)nc2cnc(Oc3ccc(OC)cc3)nc21,-8.18% (inactive),–
CCOC(=O)C(C)CC(C)C(=O)N1CCOCCN(C(=O)C(C)CC(C)C(=O)OCC)CCOCC1 (stereo not given),-0.969% (inactive),–
NC(=S)c1ccc[n+]([C@@H]2O[C@@H](COP(=O)([O-])OP(=O)(O)OC[C@@H]3O[C@@H](n4cnc5c(N)ncnc54)[C@@H](OP(=O)(O)O)[C@H]3O)[C@@H](O)[C@H]2O)c1,-0.503% (inactive),–
CN1CCN(c2ncc3ncc(=O)n(C[C@H]4CCCO4)c3n2)CC1,3.47% (inactive),–
Cc1ccn2c(NC(=O)c3ccccc3)c(-c3cccs3)nc2c1,-21.6% (inactive),–
COc1ccc(CCn2c(=N)c(C(=O)NCc3ccco3)cc3c(=O)n4ccccc4nc32)cc1,–,1.12 µM (active)
COc1ccc(C(=S)Nc2ccccc2)cc1,-50.9% (inactive),–
Cc1cccc(C)c1NC(=O)c1cc2c(=O)c3ccccc3oc2nc1C(F)(F)F,27.2% (inactive),–
O=C(NOC(=O)c1cc(Br)ccc1Cl)c1cccs1,3.2% (inactive),–
Nc1cc(=O)[nH]c(N)n1,5.2% (inactive),–
Cn1c2c(c(=O)n(C)c1=O)CN(CCN1CCNCC1)CN2,7.25% (inactive),–
CC(C)NC(=O)N1CC[C@@]2(CCCN(C(=O)c3csnn3)C2)C1,0.0943% (inactive),–
c1ccc2cc(-c3csnn3)ccc2c1,-25.1% (inactive),–
COC(=O)C1C(=O)C2=C(CC1C)NC(=O)CC2c1cccc(C)c1 (stereo not given),0.378% (inactive),–
CCc1ccccc1NC(=O)c1nnn(CC(=O)Nc2cccc(C)c2C)c1N,-1.98% (inactive),–
O=C(Nc1ccccn1)c1ccco1,-1.58% (inactive),–
CCc1nn(C)c(-c2n[nH]c(=S)n2N)c1Cl,-3.2% (inactive),–
CC(C)CNC(=S)N1CCN(C)CC1,0.99% (inactive),–

SMILES,"activity, negative = inhibition",AC50
COc1cccc2c1OC[C@@H](CO)[C@H]2N(C)C(=O)Nc1ccc(Cl)cc1Cl,–,3.55 µM (active)
CCNc1ncc2nc(-c3ccc(Cl)cc3)c(=O)n(C[C@H]3CCCO3)c2n1,5.84% (inactive),–
CCn1c(CC(=O)Nc2ccc(C)cc2)nnc1SCC(=O)NCCc1ccccc1,-19% (inactive),–
CCOc1ccc(C(=O)Nc2cccc(-c3cc4ccccc4oc3=O)c2)cc1[N+](=O)[O-],-14.9% (inactive),–
CC(C)=CCC/C(C)=C/CO/N=C1/C[C@@H](O)[C@@H](O)[C@@H]2[C@@H]3C(=O)N(C4CCCCC4)C(=O)[C@H]3CC[C@@H]12,2.55% [at 11.4 µM] (inactive),–
Cc1ccc(SCCNC(=S)Nc2ccc(C)c(C)c2)cc1,–,4.47 µM (active)
C[C@@]12C(=O)OC(=O)[C@@]1(C)[C@@H]1CC[C@@H]2O1,2.37% (inactive),–
C[C@@]12CCC(=O)C=C1CC[C@H]1[C@@H]2[C@@H](O)C[C@]2(C)[C@@H]1CC[C@@]2(O)C(=O)CO,17% [at 11.4 µM] (inactive),–
CCCCCCc1nc2ccccc2c(=O)n1NC(=O)c1c(O)c2c(n(CC(C)C)c1=O)CCCC2,22.7% (inactive),–
CCCOc1cccc(-c2cc(-c3n[nH]c(=S)n3CC)c3ccccc3n2)c1,–,6.31 µM (active)
COc1ccc(S(=O)(=O)N2CCCN(CC(=O)Nc3ccc(OC)c(Cl)c3)CC2)cc1,–,11.2 µM (active)
NCC(=O)N[C@H](CO)C(=O)O (H-Gly-[dS]-OH),6.25% [at 11.4 µM] (inactive),–
COc1cccc(-c2nc(N(C)C)c3ccccc3n2)c1,–,12.6 µM (active)
COC(=O)CSc1ccc2nnc(-c3ccc(F)cc3)n2n1,17.6% (inactive),–
CN(C)c1ncc2nc(-c3ccccc3)c(=O)n(CCC#N)c2n1,–,1 µM (active)
COc1ccc(N2C(=O)CC(S/C(N)=N/N=C(\C)c3cccs3)C2=O)cc1 (stereo not given),-13.2% (inactive),–
C=CCNC(=S)N/N=C/c1ccc(OCc2ccccc2)cc1,-3.46% (inactive),–
COC(=O)N1CCC2(CCN(C(=O)NC(C)C)CC2)CC1,-13.5% (inactive),–
CC1CCCN(C(=O)c2sc3cc([N+](=O)[O-])ccc3c2Cl)C1 (stereo not given),–,10 µM (active)
CCOc1ccc(C(=O)O)cc1OC,14.4% (inactive),–
CN(C)CCCn1cc(C2=C(c3c[nH]c4ccccc34)C(=O)NC2=O)c2ccccc21,-1.97% (inactive),–
O=C(N/N=C/c1ccccn1)c1ccco1,-15.4% (inactive),–
Cn1c(SCC(=O)Nc2ccccc2)nc(O)cc1=O,-13.2% (inactive),–
O=C1C(Cc2ccccc2)C(c2ccccc2)N1c1ccccc1 (stereo not given),-24.3% (inactive),–
O=C(NCc1ccco1)c1ccccc1NS(=O)(=O)c1ccc(Br)s1,-22.3% (inactive),–
